From ChEMBL document CHEMBL3988442, “University of Dundee, Small-Polar-MMV Screening Library” (2021)
About 900 (1.7%) of roughly 53,000 compounds showed an effect of 50% or more. The entries come from a sample that favours strong results as a whole.

What follows are molecules tested on Mycobacterium tuberculosis (assay: Cornell - Phenotypic assay to identify agents that inhibit growth of Mycobacterium tuberculosis). Conditions: 10 mM as filed; unlikely as a test dose.
Type: functional
Set-up: scale not given: direction of the effect not stated beside the values

SMILES	Percent Effect
Cc1ccc(OCCCNC(=O)C2(C)CC(=O)N3C=CC=CC3=N2)cc1 (configuration not stated)	45.74%
CCCS(=O)(=O)N1CC(=O)N(Cc2cccc(OC)c2OC)CC(O)C1 (configuration not stated)	0.4174%
N#Cc1ncn(CCC(=O)Nc2cccc(Cl)c2)n1	68.3%
COCc1nc(C2CCN(Cc3ncc[nH]3)CC2)no1	-22.72%
CCSCc1cccc(NCc2cccnc2)c1	73.99%
CCN(CC)C(=O)c1cc(C2(C)CCN(C(C)=O)CC2)nc(C)n1	3.743%
CN(C)c1cc2c(nn1)CCN(C(=O)C1CCc3ccccc31)C2 (configuration not stated)	-36.17%
Fc1ccc(Nc2ccc(C3CCN(Cc4ncc[nH]4)CC3)nc2)nc1	12.33%
Cc1nn(C)c(N(C)C)c1CNC(C)COc1cccc(F)c1 (configuration not stated)	24.93%
Cc1cc(C)nc(Nc2nccnc2C2CCCN(C(C)C)C2)n1 (configuration not stated)	29.5%
Cc1cc(NC2CCN(c3ccc(F)cc3)CC2)n2nc(C)cc2n1	39.2%
CN1CC(=O)N(c2ccsc2)CC12CCN(S(=O)(=O)c1ccccc1)C2.O=C(O)C(F)(F)F (configuration not stated)	4.283%
O=C(C1CCOCC1)N1CCC(O)(Cn2ccc3ccncc32)CC1	-3.808%
COCC1c2c(cnn2C)CCN1Cc1ccsc1 (configuration not stated)	24.96%
CC(=O)Nc1nc(SCc2ccc3c(c2)OCO3)ns1	6.348%
COC(=O)Cn1nc(-c2ccccc2F)ccc1=O	-14.4%
COCc1nc2c(o1)CN(C(=O)NCc1ccccc1)C2	-49.74%
NC(=O)c1cn2cc(-c3ccccc3Cl)n(CC3CC3)c(=O)c2n1	14.04%
CCC(CO)NCc1ccc(-c2ccccc2)o1.Cl (configuration not stated)	5.639%
Cc1nc(C2CCN(C(=O)c3ccn(C)n3)CC2)c2sccn12	-12.4%
Cc1occc(=O)c1OCC(=O)N1CCN(c2ccccc2)CC1	32.32%
CNc1nc2c(s1)C(c1ccccc1F)CC(=O)N2 (configuration not stated)	-4.667%
COCCN(C)Cc1cn(C)nc1-c1ccc2c(c1)OCCO2	-52.38%

SMILES	Percent Effect
O=C(O)C1CCCN1c1nc(-c2ccc(Cl)c(Cl)c2)cc(C(F)(F)F)n1 (configuration not stated)	67.65%
Cc1ccccc1S(=O)(=O)N[C@@H]1CC[C@@H](N2CCNC(=O)C2)[C@@H]1O	54.18%
CC(C)c1sc(Br)nc1C(=O)NCc1cccnc1	16.15%
CCS(=O)(=O)N1CCc2ccc(NC(=O)NCCc3ccccc3)cc21	30.28%
CN1CCOC(C)(C(=O)Nc2nccs2)C1 (configuration not stated)	-67.22%
COc1cccc(CNCC2CN(C)CCO2)c1 (configuration not stated)	10.27%
CC(=O)N1CCCC(c2ccnc(N(C)C)n2)C1 (configuration not stated)	-19.51%
COCCC(=O)N1C[C@H]2CN(Cc3cccnc3)C(=O)[C@H]2C1.O=C(O)C(F)(F)F	9.901%
COc1ccccc1C1(NCc2c(C)nc3c(C)cccn23)CCCC1.Cl	-17.64%
CCC(C)NC(=O)Nc1cccc(OCCCC#N)c1 (configuration not stated)	-0.4736%
NC(=O)c1cn[nH]c1C1CCCN1C(=O)COc1ccccc1 (configuration not stated)	6.51%
COCCN(C)C[C@H]1C[C@H](CO)CN(C(=O)c2ccn(C)c(=O)c2)C1	18.02%
CC(=O)c1ccc(NC(=O)NCc2cccc(N(C)C)n2)cc1C	76.43%
COCCn1ccc(=O)c(OCC(=O)Nc2ccc(OC)cc2)c1C	53.75%
Cc1[nH]ncc1CCCNC(=O)Nc1ccc2c(c1)OC1(CCCC1)O2	72.51%
O=C(CC1CC1)N1CCC2(CC1)CN(Cc1cccnc1)C(=O)CO2.O=C(O)C(F)(F)F	2.615%
CC(C)Sc1ncccc1C(=O)NCc1ccc(O)cc1	-23.95%
CCOCc1cccc(NC(=O)C2COCCO2)c1 (configuration not stated)	-0.8336%
O=C(Nc1ccc2c(c1)OCO2)N1CCN(CCn2ccnc2)CC1	-27.6%
COc1ccc(Cl)cc1CCNC(=O)NCc1ccncc1	59.54%
Cc1nccn1-c1nccnc1C1CCCN(C2CCCC2)C1 (configuration not stated)	-26.29%
Cc1cc(CNc2ccc3nc(C)sc3c2)no1	23.73%
CSC(C)CCN(Cc1ccccn1)Cc1sccc1C (configuration not stated)	52.37%

SMILES	Percent Effect
COC(=O)C(CCSC)NC(=O)Cc1c(C)nn(-c2ccccc2)c1C (configuration not stated)	87.19%
Cn1cc(CN2CCC(c3ccncc3)CC2)cn1	9.056%
Cc1cc(C)nc(Nc2nccnc2C2CCCN(C(CO)CO)C2)n1 (configuration not stated)	36.66%
Cc1ccc(CCCC(=O)N(C)CCN2CCOCC2)cc1	-37.37%
O=C1CN([C@@H]2CC[C@@H](NS(=O)(=O)c3ccccc3)[C@H]2O)CCN1	55.41%
CCc1ncc2c(n1)CN(Cc1nc(-c3cccs3)no1)CC2	23.26%
Cc1nc([C@@H]2C[C@@H]3CCN(C(=O)Cc4cccc(F)c4)C[C@H]3O2)no1	16.61%
CS(=O)(=O)c1cn[nH]c1C1CCCCN1C(=O)c1cncs1 (configuration not stated)	-10.78%
CNc1oc(COc2ccc3c(c2)OCO3)nc1C#N	-5.351%
Cc1nc(N2CCOCC2)nc2c1CCN(Cc1ccsc1)CC2.O=C(O)C(F)(F)F	27.7%
CN(C)CCCNC(=O)c1ccccc1NC(=O)c1ccccc1Cl	2.69%
CC(Nc1ncnc2c1CCNC2)c1ccc(C(C)(C)C)cc1 (configuration not stated)	24.62%
CC(C)C1SCC(=O)Nc2c1cnn2C(C)C (configuration not stated)	18.65%
COc1ccc(CN2CCn3cc(CN4CCN(C)CC4)nc3C2)cc1.O=C(O)C(F)(F)F.O=C(O)C(F)(F)F.O=C(O)C(F)(F)F	3.435%
CC(=O)N1CC[C@@H]2O[C@@H](COCC(=O)N3CCCC3)CC[C@@H]21	-45.3%
O=C(O)C(F)(F)F.O=C1N(CC2CC2)CCC12CCN(Cc1ccoc1)CC2	-1.631%
COc1ccccc1OCC(=O)NS(=O)(=O)c1ccccc1Br	29.83%
COc1ccc(CNCCn2c(C)nc3ccccc32)cc1O	-17.9%
OCCn1nccc1C1CCN(CCOc2ccccc2Cl)CC1	-31.74%
Cc1cccc(CN(Cc2ccccn2)Cc2ncc(C(C)(C)C)o2)c1	69.04%
CCN(C)S(=O)(=O)N1CCCC(c2nc(-c3ccccc3)c[nH]2)C1 (configuration not stated)	-4.787%
